In the library only some 15% were active in any assay of this set; here they are far more common.
Gal4-VP16 FLuc = VP16 counterscreen qHTS for inhibitors of ROR gamma transcriptional activity; Drosophila S2 Gal4-VP16 UAS-luciferase, luminescence, 20 h; Potency, µM (series often up to 53.6 µM), for inactives: top-dose activity, negative = inhibition, hits mostly inhibitors; hit rate 3.5% among 310,000; AID 2546, 2010;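 note: Gal4-VP16 expression switched on by copper sulfate through the metallothionein promoter; nearly all actives have a fitted effect of over 50% in size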
ALOX12 inh = Primary qHTS assay for inhibitors of human arachidonate 12S-lipoxygenase (ALOX12): Round 2; Polyunsaturated fatty acid lipoxygenase ALOX12 (Homo sapiens), P18054; purified 12hLO, xylenol orange hydroperoxide absorbance; Potency, µM (highest dose often 108 µM), for the others: top-dose activity change, negative = inhibition, actives largely listed as inhibitors; hit rate 1.1% among 580,000
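Hydroperoxide product was detected by ferrous iron/xylenol orange as the 573 to 405 nm absorbance ratio. Arachidonic acid at 40 uM (final) was turned over for 30 min at room temperature by 150 nM human 12hLO, pH 7.0 Hepes buffer, after 15 min compound preincubation.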
DT40 TDP1 no CPT = qHTS for Inhibitors of human tyrosyl-DNA phosphodiesterase 1 (TDP1): qHTS in cells in absence of CPT; DT40 Tdp1-/- hTDP1 cells, no CPT, ATP luminescence, 48 h; Potency, µM (doses to about 46.2 µM), inactives show at the highest dose activity change, negative = growth inhibition, hits mostly inhibitors; hit rate 15% among 420,000; AID 686978, 2013; note: nearly all actives have a fitted effect of over 55% in size
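Camptothecin absent (DMSO only). Human TDP1-complemented DT40 knockout cells, 400 cells/well, 37 °C for minimum 48 hr; ATP measured via CellTiter-Glo, 30 min dark incubation, luminescence.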
RORgamma inh = qHTS for inhibitors of ROR gamma transcriptional activity. AID 2551, 2010. hit rate 5.4% among 310,000. Drosophila S2 Gal4-RORgamma UAS-luciferase reporter, 20 h. Nuclear receptor ROR-gamma (Mus musculus), P51450. Potency, µM (top dose mostly 53.6 µM), for the others: at the top dose activity change, negative = inhibition, usual class: inhibitors; note: nearly all actives have a fitted effect of over 60% in size
Target sequence (P51450 whole entry, looked up, the tested form may be a part): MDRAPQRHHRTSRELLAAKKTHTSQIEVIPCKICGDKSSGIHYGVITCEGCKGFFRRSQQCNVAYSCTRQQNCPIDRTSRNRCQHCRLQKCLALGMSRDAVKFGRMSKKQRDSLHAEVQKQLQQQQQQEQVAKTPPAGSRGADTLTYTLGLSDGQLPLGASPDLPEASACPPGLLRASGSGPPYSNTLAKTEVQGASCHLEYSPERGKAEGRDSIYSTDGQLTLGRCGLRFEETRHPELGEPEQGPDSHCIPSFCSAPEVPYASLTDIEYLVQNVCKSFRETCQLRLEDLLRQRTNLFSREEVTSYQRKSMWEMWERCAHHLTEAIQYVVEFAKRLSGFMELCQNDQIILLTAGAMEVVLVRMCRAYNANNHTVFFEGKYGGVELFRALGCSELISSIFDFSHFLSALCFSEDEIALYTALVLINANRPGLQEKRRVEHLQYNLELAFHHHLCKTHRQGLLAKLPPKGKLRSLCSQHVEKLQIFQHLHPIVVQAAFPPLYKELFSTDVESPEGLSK
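Using a luciferase readout, inhibitors were identified by reduced reporter activity in Drosophila cells coexpressing a copper-inducible Gal4–ROR gamma fusion and UAS-driven Photinus luciferase, incubated 20 hr after 700 uM copper sulfate.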
TDP1 cell CPT = qHTS for Inhibitors of human tyrosyl-DNA phosphodiesterase 1 (TDP1): qHTS in cells in presence of CPT; chicken DT40 Tdp1-/-;hTDP1 cells + 20 nM CPT, ATP luminescence, 48 h; Potency, µM (top dose mostly 46.2 µM), inactives show at the highest dose activity change, negative = growth inhibition, most hits filed as inhibitors; hit rate 12% among 420,000; AID 686979, 2013; note: nearly all actives have a fitted effect of over 55% in size
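Chicken DT40 Tdp1-/- cells stably complemented with human TDP1 were seeded at 400 cells/well in medium containing 20 nM camptothecin, exposed to pin-transferred compounds, and grown at 37 °C for at least 48 hr. Viability was read as ATP luminescence.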
ELG1 DNA repair = qHTS screen for small molecules that inhibit ELG1-dependent DNA repair in human embryonic kidney (HEK293T) cells expressing luciferase-tagged ELG1; HEK293T ELG1-luciferase reporter, luminescence, 16 h; DNA damage induced by 5-fluorouridine; Potency, µM (series often up to 46.1 µM), inactives show top-dose activity change, negative = inhibition, most hits filed as inhibitors; hit rate 2.3% among 330,000; AID 504467, 2011; note: nearly all actives have a fitted effect of over 55% in size
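Step one: seed 2,000 cells per well. Step two: pin-transfer compound or DMSO alongside 5-fluorouridine. Step three: incubate 16 hr, 37 °C, 5% CO2. Step four: add ONE-Glo, wait 30 min, read luminescence.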
* = called active by the depositor; [ ] = remark or other dose. Calls come from the whole dose curve; as a rule, active = well fitted curve in the direction sought with a large enough effect; inconclusive = small, poorly fitted or top-dose-only effect, or another doubt; inactive = no such curve, though single readings can be large; an effect the other way counts as inactive or inconclusive. % is set by controls: 0 for no effect and ±100 for the full control effect; potency is the fitted concentration of half-maximal effect.

How did CCN(CC)CCNC(=O)c1c2c(nc3ccccc13)C(=O)N(C1CCCCC1)C2 do in these assays?
ALOX12 inh: 0%; DT40 TDP1 no CPT: 7%; TDP1 cell CPT: -7%

What do the screens show for `Cc1cccc(NS(=O)(=O)c2cc(NC(=O)CC(=O)c3ccc([N+](=O)[O-])cc3)ccc2C)c1`?
Gal4-VP16 FLuc: 1%[10 µM]; RORgamma inh: -7%; ELG1 DNA repair: inconclusive

Results for COc1ccc(-c2nn3c(-c4ccccc4)nnc3s2)cc1 ?
Gal4-VP16 FLuc: 1%; ALOX12 inh: -15%; DT40 TDP1 no CPT: inconclusive; RORgamma inh: -37%; TDP1 cell CPT: inconclusive; ELG1 DNA repair: 9%

What do the screens show for `COc1ccc(NC(=O)c2ccc3c(c2)OCCN(Cc2ncccn2)C3)cc1F`?
ALOX12 inh: 10%[176 µM]

Results for CN(C)c1ccc(C(CNC(=O)c2ccc(C(C)(C)C)cc2)N2CCCC2)cc1 (stereo not drawn) ?
ALOX12 inh: 8%; DT40 TDP1 no CPT: 7.3µM*; TDP1 cell CPT: 13µM*

What do the screens show for `COc1ccc2c(CN3CCCC(C(F)(F)F)C3)cc(=O)oc2c1` (stereo not drawn)?
ALOX12 inh: -8%

What do the screens show for `Cc1nn(-c2ccccc2)c(N2CCCC2)c1/C=N/NC(=S)Nc1ccc(F)cc1`?
ALOX12 inh: inconclusive; DT40 TDP1 no CPT: 8.2µM*; TDP1 cell CPT: 5.8µM*

Results for C[C@H]1COC(=O)[C@H](Cc2ccc(F)cc2)C/C=C\C[C@H](CC(=O)N(CCO)Cc2ccccc2)C(=O)N1 ?
ALOX12 inh: -4%; DT40 TDP1 no CPT: inconclusive; TDP1 cell CPT: inconclusive; ELG1 DNA repair: inconclusive

How did N=C(N)c1ccc(N=Nc2c(O)ccc3c2[nH]c2ccccc23)cc1 do in these assays?
ALOX12 inh: -17%; DT40 TDP1 no CPT: 7.3µM*; TDP1 cell CPT: 21µM*

What do the screens show for `O=C(/C=C/c1ccco1)NC(=S)Nc1cc(C(F)(F)F)ccc1N1CCOCC1`?
Gal4-VP16 FLuc: inconclusive; ALOX12 inh: inconclusive; DT40 TDP1 no CPT: inconclusive; RORgamma inh: 6.3µM*; TDP1 cell CPT: -20%; ELG1 DNA repair: 10%

What do the screens show for `Cc1ccc(CNc2ncnc3cc(Cl)ccc23)o1`?
Gal4-VP16 FLuc: inconclusive; ALOX12 inh: inconclusive; DT40 TDP1 no CPT: 13µM*; RORgamma inh: 26%; TDP1 cell CPT: 10µM*; ELG1 DNA repair: -18%

What do the screens show for `COc1cccc(CC2(CO)CCCN(Cc3c(C)cc(C)cc3-n3cccn3)C2)c1` (stereo not drawn)?
Gal4-VP16 FLuc: -2%; ALOX12 inh: -24%; DT40 TDP1 no CPT: 15µM*; RORgamma inh: 1%; TDP1 cell CPT: 21µM*; ELG1 DNA repair: -14%

How did O=c1[nH]cnc2scc(-c3ccc(-c4ccccc4)cc3)c12 do in these assays?
Gal4-VP16 FLuc: inconclusive; ALOX12 inh: -3%; DT40 TDP1 no CPT: inconclusive; RORgamma inh: -36%; TDP1 cell CPT: -23%; ELG1 DNA repair: inconclusive

What do the screens show for `Cc1ccc(OCC(COCc2ccccc2)NC(C)C)cc1` (stereo not drawn)?
ALOX12 inh: inconclusive; DT40 TDP1 no CPT: 18µM*; TDP1 cell CPT: inconclusive

Results for COc1ccc(Cn2c(C3CCN(C(=O)Cc4ccc(F)cc4)CC3)n[nH]c2=O)cc1 ?
ALOX12 inh: 22%

Results for CCOC(=O)c1cnc(Nc2nc3ccccc3o2)nc1CSc1ncccn1 ?
DT40 TDP1 no CPT: inconclusive; TDP1 cell CPT: -28%

How did CCOc1cccc(CN2CC[C@@](C)(O)[C@H](N3CCCC3)C2)c1 do in these assays?
ALOX12 inh: 128%

How did CCN(CC)S(=O)(=O)c1ccc(NC2c3ccccc3C(=O)N2Cc2ccc3c(c2)OCO3)cc1 (stereo not drawn) do in these assays?
Gal4-VP16 FLuc: -4%; ALOX12 inh: 24%; DT40 TDP1 no CPT: inconclusive; RORgamma inh: -20%; TDP1 cell CPT: 16µM*; ELG1 DNA repair: inconclusive

What do the screens show for `O=C(c1ccc2nc[nH]c2c1)N1CCN(c2cccc(C(F)(F)F)c2)CC1`?
Gal4-VP16 FLuc: -15%; ALOX12 inh: 361%; DT40 TDP1 no CPT: 16µM*; RORgamma inh: inconclusive; TDP1 cell CPT: inconclusive; ELG1 DNA repair: 7%

How did O=C(NC[C@H]1O[C@@H](CO)[C@@H](O)[C@H]1N1CCOCC1)c1cccc(F)c1 do in these assays?
ALOX12 inh: 4%[176 µM]

What do the screens show for `CC(=O)Nc1ccc2[nH]cc(C(C(=O)O)N3CCN(c4ncccc4C#N)CC3)c2c1` (stereo not drawn)?
ALOX12 inh: -12%

How did Cc1nc(-c2ccc(OC3CCN(C(=O)NC(C)C)C3)cc2)no1 (stereo not drawn) do in these assays?
ALOX12 inh: 31%

How did Cc1nc2cc(NC(=O)c3cccc(Cl)c3Cl)ccc2o1 do in these assays?
ALOX12 inh: -5%

How did COc1ccc(Cc2c(-c3cccc(Cl)c3)nc3c(C)cc(Br)cn23)c(C)c1 do in these assays?
ALOX12 inh: 7.9µM*; DT40 TDP1 no CPT: 2.6µM*; TDP1 cell CPT: 2.6µM*

What do the screens show for `Cc1cc(Cl)c(S(=O)(=O)N2CCCC2)cc1OCC(N)=O`?
Gal4-VP16 FLuc: 11%; ALOX12 inh: 17%; DT40 TDP1 no CPT: -3%; RORgamma inh: -27%; TDP1 cell CPT: 3%; ELG1 DNA repair: 12%

What do the screens show for `COc1ccc(-c2[nH]c(-c3ccccc3)nc2SCC(=O)NC2CCCC2)cc1`?
Gal4-VP16 FLuc: 15%; ALOX12 inh: -5%; DT40 TDP1 no CPT: 21µM*; RORgamma inh: 43%; TDP1 cell CPT: 23µM*; ELG1 DNA repair: inconclusive

Results for COc1cccc(Cn2c(=O)c(-c3ccc(F)cc3)nc3cnc(N4CCNCC4)nc32)c1 ?
Gal4-VP16 FLuc: -20%; ALOX12 inh: inconclusive; DT40 TDP1 no CPT: 23µM*; RORgamma inh: -10%; TDP1 cell CPT: 13µM*

High-throughput results deposited in PubChem BioAssay by National Center for Advancing Translational Sciences (NCATS).
